Only some compounds are listed: those with a hit (about 5.7% of all), similar ones and a draw of the others.
PI4K2A block = blocks human PI4K2A kinase activity; purified PI4K2A, ADP-Glo luminescence, 1 h; active compounds read low; activity change, negative = inhibition, % at 76.9 µM; actives 0.13% (n = 420,000); AID 1346378; in the data active = activity change below about -50%; inconclusive = mostly about -30% to -49%;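 note: -100% = wells without enzyme as full effect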
Target sequence (Q9BTU6 whole entry, looked up): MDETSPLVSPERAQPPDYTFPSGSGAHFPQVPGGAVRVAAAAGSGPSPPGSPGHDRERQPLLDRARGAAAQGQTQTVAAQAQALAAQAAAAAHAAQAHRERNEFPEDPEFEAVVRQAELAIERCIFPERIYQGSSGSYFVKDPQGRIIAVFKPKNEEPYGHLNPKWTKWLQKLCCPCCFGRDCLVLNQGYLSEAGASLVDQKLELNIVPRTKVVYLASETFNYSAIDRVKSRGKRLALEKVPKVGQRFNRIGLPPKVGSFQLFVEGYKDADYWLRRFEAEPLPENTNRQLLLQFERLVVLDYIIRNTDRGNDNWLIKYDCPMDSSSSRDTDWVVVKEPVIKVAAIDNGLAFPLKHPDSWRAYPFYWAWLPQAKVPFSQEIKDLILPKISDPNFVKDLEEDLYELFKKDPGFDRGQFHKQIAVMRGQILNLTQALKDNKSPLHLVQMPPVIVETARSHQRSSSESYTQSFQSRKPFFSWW
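PI4K2A activity was measured by ADP-Glo luminescence: enzyme (4 ug/mL stock) and phosphatidylinositol (1.2 mM stock) in Tris pH 7.5/MgCl2/EGTA/Triton X-100 buffer were reacted with ATP (300 microM stock) for one hour at ambient temperature.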
A549 tox = kills or reduces viability of A549 cells in Nrf2 counter-screen. AID 504648. Potency, µM (top dose mostly 46 µM), without a hit: at the highest dose activity change, negative = cytotoxicity, hits mostly inhibitors. A549 ARE-Fluc cells, CellTiter-Fluor viability, 18-24 h. actives 0.16% (n = 390,000); note: potency is the fitted concentration of half-maximal effect
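A549 ARE-Fluc cells in 5% FBS OPTI-MEM, 5000 cells/well, rested 2 h then exposed to compounds in concentration-response for 18-24 h at 37 °C. Viability by CellTiter-Fluor fluorescence (Ex 405/Em 525) after 30 min; luciferase luminescence (BugLite, 15 min, RT) read afterwards.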
KB-V1 cytotox = kills drug-selected multidrug resistant KB-V1 cells; KB-V1 MDR cells viability, CellTiter-Glo, 72 h; Potency, µM (highest dose often 46.1 µM), most hits filed as cytotoxic; actives 3.4% (n = 400,000); AID 1347076; note: potency is the fitted concentration of half-maximal effect; nearly all actives have a fitted effect of over 60% in size
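qHTS viability screen in drug-selected KB-V1 MDR cells: 72 h compound treatment at 37 degrees C, ATP luminescence end point.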
Giardia killer = Giardia lamblia killing; activity change, % at 7.66 µM, hits read low; actives 0.15% (n = 340,000); Giardia lamblia trophozoite viability; in the data active = activity change below about -80%; inconclusive = between about -30% and that limit;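 note: parasites exposed to compound for two days anaerobically before the ATP read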
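Media and compound were dispensed first, then trophozoites at 100 cells/well; plates sat 48 hrs at 37 deg C without oxygen before ATP luminescence reagent was added and read after 15-30 min at room temperature.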
Nrf2 block = Nrf2 pathway inhibition. A549 ARE-Fluc reporter, luciferase luminescence, 18-24 h. Potency, µM (series often up to 46 µM), for inactives: top-dose activity change, negative = inhibition, hits mostly inhibitors. actives 2.1% (n = 360,000). AID 504444; note: potency is the fitted concentration of half-maximal effect; nearly all actives have a fitted effect of over 60% in size
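Reporter: ARE-Fluc in A549. Exposure: 18-24 h, 37 °C, 5% CO2, 5% FBS OPTI-MEM. Readouts: fluorescent cytotoxicity (CellTiter-Fluor), then luminescent Nrf2 signal after BugLite.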
KB-3-1 tox = KB-3-1 parental cell cytotoxicity; KB-3-1 viability, CellTiter-Glo ATP luminescence, 72 h; actives 1.4% (n = 400,000); AID 1347075; Potency, µM (doses to about 46.1 µM), most hits filed as cytotoxic; note: potency is the fitted concentration of half-maximal effect; nearly all actives have a fitted effect of over 60% in size
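Cytotoxicity measured as CellTiter-Glo luminescence after 72 h at 37 C. Compound titrations were pinned onto drug-naive KB-3-1 parental adenocarcinoma cells grown in DMEM with 10% FBS, and normalized data fitted to concentration-response curves.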
Starred values were filed as active, the others as inactive; ! = repeats disagree. Unless noted, calls come from the whole dose curve; as a rule, active = well fitted curve in the direction sought with a large enough effect; inconclusive = small, poorly fitted or top-dose-only effect, or another doubt; inactive = no such curve, though single readings can be large; an effect the other way counts as inactive or inconclusive. Unless noted, % is set by controls: 0 for no effect and ±100 for the full control effect.

What do the screens show for `O=C(Nc1ccc(Cc2nc3ccccc3s2)cc1)c1ccncc1`?
PI4K2A block: 1; A549 tox: -16%; KB-V1 cytotox: 7.3µM*; Giardia killer: -4; Nrf2 block: inconclusive; KB-3-1 tox: 16µM*

What do the screens show for `COc1ccc(CNC(=O)C(=O)NCCC2CCCCN2S(=O)(=O)c2ccccc2)cc1` (stereo not given)?
PI4K2A block: 0; A549 tox: 13%; KB-V1 cytotox: inactive; Giardia killer: -4; Nrf2 block: -18%; KB-3-1 tox: inactive

Results for COc1ccc(C2CC(=O)NC(NC(=O)c3ccc(Br)cc3)=N2)c(OC)c1OC (stereo not given) ?
PI4K2A block: 1; A549 tox: 10%; Nrf2 block: 12%

What do the screens show for `CCOC(=O)[C@@]12CCC3=C1N(CCC3)C(=O)[C@H](CC(=O)NCCCCc1ccccc1)C2`?
PI4K2A block: 3

What do the screens show for `CCOc1ncccc1C(=O)NCc1ccc(OC)cc1`?
PI4K2A block: 1; A549 tox: -11%; KB-V1 cytotox: 13µM*; Giardia killer: -2; Nrf2 block: -29%; KB-3-1 tox: 15µM*

Results for CCc1ccc(-c2cc(C)no2)cc1S(=O)(=O)N1CCN(c2cccc(Cl)c2)CC1 ?
PI4K2A block: 1; A549 tox: -2%; KB-V1 cytotox: inconclusive; Nrf2 block: inconclusive; KB-3-1 tox: 3.7µM*

How did Cc1ccccc1CSCCNC(=O)CSCc1ccc([N+](=O)[O-])cc1 do in these assays?
PI4K2A block: 0; A549 tox: 19%; KB-V1 cytotox: 16µM*; Giardia killer: -7; Nrf2 block: -1%; KB-3-1 tox: inactive

What do the screens show for `Cc1sc2nc(SCC(=O)NCCO)n(C)c(=O)c2c1C`?
PI4K2A block: 2; A549 tox: -16%; KB-V1 cytotox: inconclusive; Giardia killer: 6; Nrf2 block: 16%; KB-3-1 tox: inactive

Results for COCCNC(=O)c1cc2oc3ccccc3c2n1C ?
PI4K2A block: 1; A549 tox: 5%; KB-V1 cytotox: 23µM*; Giardia killer: 0; Nrf2 block: 5%; KB-3-1 tox: inactive

What do the screens show for `O=C1CCC(c2ccc3c(c2)CCC3)=NN1`?
PI4K2A block: 5; A549 tox: 1%; KB-V1 cytotox: inactive; Giardia killer: 9; Nrf2 block: 27%; KB-3-1 tox: 1.2µM*

Results for CCOC(=O)c1cnc2c(OC)cccc2c1Nc1ccc2c(c1)OCCO2 ?
PI4K2A block: 2; A549 tox: inconclusive; KB-V1 cytotox: 13µM*; Giardia killer: -3; Nrf2 block: inconclusive; KB-3-1 tox: inconclusive

How did Cc1ccc(NC(=O)c2cccc(S(=O)(=O)N3CCN(c4ccccc4)CC3)c2)nc1 do in these assays?
PI4K2A block: -3; A549 tox: -11%; KB-V1 cytotox: inconclusive; Giardia killer: 12; Nrf2 block: 15µM*; KB-3-1 tox: inconclusive

What do the screens show for `Cc1cccc2sc(NNC(=O)c3cc(-c4cccs4)nc4ccccc34)nc12`?
PI4K2A block: -6; A549 tox: inconclusive; KB-V1 cytotox: inconclusive; Giardia killer: 8; Nrf2 block: 23µM*; KB-3-1 tox: inconclusive

Results for CCN(CC)c1c([N+](=O)[O-])c(=O)n(C)c2ccccc12 ?
PI4K2A block: -1; A549 tox: 6%; KB-V1 cytotox: inconclusive; Giardia killer: 7; Nrf2 block: -14%; KB-3-1 tox: inactive

What do the screens show for `Cc1ccc(-c2nnc(OCc3cccnc3)c3ccccc23)cc1`?
PI4K2A block: -3; A549 tox: -14%; KB-V1 cytotox: 16µM*; Giardia killer: 5; Nrf2 block: -6%; KB-3-1 tox: inactive

How did Cc1ccc(/C=C/C(=O)c2ccc([N+](=O)[O-])o2)cc1 do in these assays?
PI4K2A block: 1; A549 tox: -9%; KB-V1 cytotox: inconclusive; Giardia killer: -1; Nrf2 block: 2%; KB-3-1 tox: inactive

What do the screens show for `COc1ccccc1NC(=O)C1=C(C)Nc2nnnn2C1c1ccccc1OC` (stereo not given)?
PI4K2A block: 8; A549 tox: -3%; KB-V1 cytotox: inactive; Giardia killer: 9; KB-3-1 tox: inactive

What do the screens show for `COc1ccc(/C=C/C(=O)NCc2c(C)nn(C)c2C)cc1COc1ccc(Br)cc1`?
PI4K2A block: 4; A549 tox: -25%; KB-V1 cytotox: inactive; Giardia killer: -13; Nrf2 block: inconclusive; KB-3-1 tox: inactive

How did Cc1ccc(Cl)cc1N1CCN(C(=O)c2cccn2-c2nnc(N3CCCC3)s2)CC1 do in these assays?
PI4K2A block: 4; A549 tox: 9%; KB-V1 cytotox: inactive; Nrf2 block: 9%; KB-3-1 tox: inactive

Results for O=C(CN1C(=O)COc2ccc(S(=O)(=O)NC3CCCC3)cc21)Nc1ccc(Cl)cc1 ?
PI4K2A block: -2; A549 tox: -1%; KB-V1 cytotox: inconclusive; Nrf2 block: -3%; KB-3-1 tox: inactive

How did COc1ccc(Cl)cc1NC(=O)CSc1cn(CC(=O)N2CCCCC2)c2ccccc12 do in these assays?
PI4K2A block: -1; A549 tox: -21%; Nrf2 block: inconclusive

What do the screens show for `O=c1c2ccccc2nc(SCc2ccccc2)n1Cc1ccco1`?
PI4K2A block: -1; A549 tox: -2%; KB-V1 cytotox: inactive; Giardia killer: inconclusive; Nrf2 block: -26%; KB-3-1 tox: inactive

How did c1ccc(-c2c[n+]3c(n2-c2ccccc2)SCC3)cc1 do in these assays?
PI4K2A block: 3; A549 tox: 12%; KB-V1 cytotox: inconclusive; Giardia killer: 4; Nrf2 block: inconclusive; KB-3-1 tox: 3.3µM*

How did Cc1cccc(-c2noc(CCCC(=O)N3CCOCC3)n2)c1 do in these assays?
PI4K2A block: 4; A549 tox: 3%; KB-V1 cytotox: 21µM*; Giardia killer: 3; KB-3-1 tox: inactive

How did CCOC(=O)c1cnc2ccc(OCC)cc2c1Nc1ccc(OCc2ccccc2Cl)cc1 do in these assays?
PI4K2A block: 1; A549 tox: -16%; KB-V1 cytotox: inactive; Nrf2 block: 21µM*; KB-3-1 tox: inactive

Results for Cc1ccc(CCNC(=O)C(C)n2nc(C)c3c(C)n(-c4ccccc4)nc3c2=O)cc1 (stereo not given) ?
PI4K2A block: 0; A549 tox: 1%; KB-V1 cytotox: inactive; Giardia killer: 6; Nrf2 block: -18%; KB-3-1 tox: inactive

Results for S=C(c1ccc2c(c1)OCO2)N1CCN(c2cccc(Cl)c2)CC1 ?
PI4K2A block: -3; A549 tox: -17%; KB-V1 cytotox: inconclusive; Giardia killer: 6; Nrf2 block: inconclusive; KB-3-1 tox: 4.1µM*

Screening data from PubChem.
